Source: PubChem BioAssay
m5-HT2A agonist – agonists of mouse serotonin 5-HT2A receptor (HTR2A) | P35363 | hit rate 0.66% among 360,000 | CHO-K1 mHTR2A beta-arrestin complementation, luminescence; percent of 30 µM serotonin response | activation, % at 7.6 µM;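 active = activation above a run cutoff, the mean activation of all tested compounds plus 3 SD, cut at about 14% in these data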;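 also: 0% = plate median of compound wells and 100% = 30 µM serotonin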
NOD2-RIPK2 inh – inhibitors of human NOD2-RIPK2 interaction; O43353; CHO BLA complementation NOD2-RIPK2, CCF4 ratio; inhibition, % at 4.98 µM; hit rate 0.38% among 360,000; AID 624267; in the data active = inhibition above about 21%;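 also: 0% = vehicle only and 100% = reference blocker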
Target sequence (O43353 whole entry, looked up): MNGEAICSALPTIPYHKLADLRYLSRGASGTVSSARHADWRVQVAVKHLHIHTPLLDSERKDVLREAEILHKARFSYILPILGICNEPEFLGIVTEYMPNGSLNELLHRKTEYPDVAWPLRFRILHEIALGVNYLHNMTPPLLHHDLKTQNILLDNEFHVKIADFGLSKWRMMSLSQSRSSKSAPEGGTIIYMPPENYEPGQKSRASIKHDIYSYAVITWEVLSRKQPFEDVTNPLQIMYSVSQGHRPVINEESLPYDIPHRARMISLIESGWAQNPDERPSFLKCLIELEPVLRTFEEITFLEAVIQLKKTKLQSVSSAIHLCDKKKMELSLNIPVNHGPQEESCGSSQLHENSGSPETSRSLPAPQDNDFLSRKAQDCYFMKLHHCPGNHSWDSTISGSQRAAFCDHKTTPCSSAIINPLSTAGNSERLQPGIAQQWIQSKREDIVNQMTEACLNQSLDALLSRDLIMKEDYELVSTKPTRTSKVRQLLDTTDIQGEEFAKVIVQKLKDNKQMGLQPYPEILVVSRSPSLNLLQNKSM
TLR9-MyD88 inh – TLR9-MyD88 interaction inhibition | hit rate 0.21% among 340,000 | Q9NR96+Q99836 | AID 504734 | CHO BLA complementation TLR9-MyD88, CCF4 FRET ratio | inhibition, % at 4.98 µM;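 active = inhibition above the mean over all tested compounds plus 3 SD, cut at about 21% in these data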;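 also: 0% = DMSO only wells and 100% = clavulanate BLA inhibitor control wells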
TLR4 MyD88 comp – inhibitors of human TLR4-MyD88 binding | HeLa CL3-4 TLR4/MyD88 BLA complementation, FRET ratio | hit rate 0.18% among 200,000 | inhibition, % at 8.4 µM; in the data active = inhibition above about 25%;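 also: 0% = vehicle and 100% = reference inhibitor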
Rtt109 Vps75 – inhibitors of Candida albicans Rtt109/Vps75 histone acetyltransferase; Q5AAJ8; purified Rtt109/Vps75, ThioGlo CoA-SH fluorescence, 4 h; inhibition, % at 34.9 µM; hit rate 0.16% among 330,000;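 active = inhibition of at least 50% in every replicate; inconclusive = best replicate reaches 50% inhibition but some replicates fall short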
LANA-H2B inh – blocks KSHV LANA binding to histone H2A/H2B | Q9QR71 | inhibition, % (test concentration not listed) | AID 2629 | cell-free LANA-H2A/H2B peptide, fluorescence polarization | hit rate 0.6% among 320,000; in the data active = inhibition mostly above about 10%, no sharp cut-off; inactive = mostly below about 6.7%
TLR4-MyD88 conf – TLR4-MyD88 interaction inhibition confirmed | shares compounds with TLR4 MyD88 comp | HeLa CL3-4 BLA complementation, CCF4 FRET ratio | inhibition, % at 8.4 µM | hit rate 50% among 350;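 active = mean inhibition across three repeat runs above about 25% carried over from the earlier screen, limit read from the data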;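 also: plate controls were DMSO only for no effect and clavulanic acid blocking BLA at full dose for full effect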
BLA inh HeLa – beta-lactamase inhibition flagged in TLR4-MyD88 counter-screen; shares compounds with TLR4 MyD88 comp; HeLa BLA reporter, CCF4 FRET ratio; inhibition, % at 8.4 µM; hit rate 63% among 350; AID 1237;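 active = mean inhibition over three repeats above about 26% taken from the earlier screen, limit read from the data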;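 also: HeLa cells stably expressing beta-lactamase reporter as counterscreen for TLR4-MyD88 inhibitors; 0% = DMSO and 100% = clavulanic acid full inhibition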
TLR9-MyD88 cf – TLR9-MyD88 interaction inhibition, confirmation | shares compounds with TLR9-MyD88 inh | CHO TLR9/MyD88 BLA complementation, CCF4 FRET ratio | inhibition, % at 4.98 µM | hit rate 51% among 680;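 active = mean inhibition across three repeats above about 21% taken from the earlier screen, limit read from the data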;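 also: blue over green emission ratio reports constitutive TLR9 MyD88 association via BLA complementation; 0% = DMSO vehicle wells and 100% = clavulanate BLA inhibitor wells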
BLA counter-1 – non-selective beta-lactamase inhibitors in TLR9-MyD88 counter-screen | shares compounds with TLR9-MyD88 inh | hit rate 7% among 680 | inhibition, % at 4.98 µM | CHO-BLA cells, CCF4 FRET ratio, BLA reporter;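 active = mean inhibition above a 50% cutoff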;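 also: counterscreen of TLR9-MyD88 hits on CMV-driven BLA in CHO-K1 cells; 0% = DMSO alone and 100% = clavulanate blocking BLA; higher means less blue over green ratio so more BLA blockade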
TLR9 CHO tox – CHO cell toxicity counter-screen for TLR9-MyD88 inhibitors; shares compounds with TLR9-MyD88 inh; TLR9-MyD88 CHO cells cytotoxicity, luminescence; inhibition, % at 4.98 µM; hit rate 39% among 680; AID 588336; in the data active = inhibition above about 11%
OPRM1 ag – activates human mu opioid receptor in HTR2A counterscreen | activation, % at 9.3 µM | hit rate 5.3% among 2,300 | shares compounds with m5-HT2A agonist | U2OS OPRM1 beta-arrestin PathHunter, luminescence; DMSO 0%, DAMGO 9.3 µM 100%;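 active = mean activation above the mean of DMSO-only wells plus 3 SD, cut at about 0.5% in these data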
m5-HT2A ag conf – confirmation of mouse HTR2A serotonin receptor agonists. shares compounds with m5-HT2A agonist. AID 624381. activation, % at 7.6 µM. CHO-K1 PathHunter beta-arrestin recruitment, luminescence; DMSO 0%, 30 µM serotonin 100%. hit rate 19% among 2,300;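 active = mean activation across triplicates above the hit threshold derived in the original primary screen, cut at about 15% in these data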
NOD2-RIPK2 conf – NOD2-RIPK2 interaction inhibition confirmed; CHO cells, NOD2-RIPK2 BLA complementation, CCF4 FRET; shares compounds with NOD2-RIPK2 inh; hit rate 70% among 1,200; inhibition, % at 4.98 µM;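 active = mean inhibition across replicates above a set limit taken from the earlier primary screen, cut at about 21% in these data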;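 also: 0% = DMSO-only wells and the high end = clavulanate BLA-blocked wells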
BLA counter-2 – counter-screen for NOD2-RIPK2 interaction inhibitors: BLA reporter | hit rate 57% among 1,200 | inhibition, % at 4.98 µM | AID 624371 | CHO BLA reporter, CCF4 FRET ratio, counterscreen | shares compounds with NOD2-RIPK2 inh;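 active = mean inhibition above the low-control mean inhibition plus three low-control SD, cut at about 11% in these data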;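 also: 0% = DMSO only wells and 100% = clavulanate high control wells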
An asterisk follows results filed as active; ? = inconclusive; nt = no result given; ! = a repeat was not active. An excerpt weighted towards active compounds, which were near 1.8% of everything screened.

SMILES	m5-HT2A agonist	NOD2-RIPK2 inh	TLR9-MyD88 inh	TLR4 MyD88 comp	Rtt109 Vps75	LANA-H2B inh	TLR9-MyD88 cf	BLA counter-1	TLR9 CHO tox	others
CNc1cc(Cl)c2nonc2c1[N+](=O)[O-]	-9	93*	80*	52*	3	nt	68*	28	100*	TLR4-MyD88 conf=55*;BLA inh HeLa=44*;NOD2-RIPK2 conf=102*;BLA counter-2=60*
CC(C)(O)C(=O)Nc1ccc([N+](=O)[O-])c(C(F)(F)F)c1	4	-8	-5	nt	4	20*	nt	nt	nt
CC1(C)OC(c2ccccc2)=C/C(=C/C=C2C(=O)NC(=O)NC2=O)O1	2	32*	34*	24	-4	-6	24*	27	-4	NOD2-RIPK2 conf=57*;BLA counter-2=56*
CN1OC[C@@H]2COc3ccc4ccccc4c3[C@@H]21	3	-7	-5	15	-4	-7	nt	nt	nt
CN(C)c1ccc(/C=C/[N+](=O)[O-])cc1	-3	28*	24*	-5	2	-2	3	4	-2
CC12CC3CC(C)(C1)CC(N)(C3)C2	18*!	9	2	nt	-8	-2	nt	nt	nt	OPRM1 ag=0;m5-HT2A ag conf=4
CCN(CC)C(=O)N[C@H]1C[C@@H]2c3cccc4[nH]cc(c34)C[C@H]2N(C)C1	39*	-11	-1	9	-19	-1	nt	nt	nt	OPRM1 ag=-1;m5-HT2A ag conf=93*
CN(C)C1C(=O)C(C(N)=O)=C(O)C2(O)C(=O)C3=C(O)c4c(O)cccc4C(C)(O)C3C(O)C12 (stereo not given)	3	-1	-3	nt	3	-2	nt	nt	nt
COC(=O)CSC1=NN1c1cc(C)nc(N)n1	3	-3	-8	-13	3	-1	nt	nt	nt
CN(C)CC(C(=O)Cc1ccccc1)c1ccccc1 (stereo not given)	-1	57*	-19	nt	-2	nt	nt	nt	nt	NOD2-RIPK2 conf=11;BLA counter-2=-6
Clc1ccc(C(c2ccc(Cl)cc2)n2cc[n+](CC(OCc3ccc(Cl)cc3Cl)c3ccc(Cl)cc3Cl)c2)cc1 (stereo not given)	12	21	28*	nt	1	-28	nt	nt	nt
CCOc1cc2c(cc1OCC)-n1cccc1C(c1ccc(C(C)C)cc1)NC2 (stereo not given)	-1	6	-4	nt	1	1	nt	nt	nt
CN1C[C@H](CNC(=O)OCc2ccccc2)C[C@@H]2c3cccc4c3c(cn4C)C[C@H]21	-1	-5	4	-3	17	-6	nt	nt	nt
Clc1cccc(CNCCc2c[nH]c3ccccc23)c1	42*	-3	-3	nt	1	4	nt	nt	nt	OPRM1 ag=0;m5-HT2A ag conf=19*
C=C1C(=O)O[C@@H]2C[C@@H](C)[C@@H]3C=CC(=O)[C@@]3(C)[C@@H](OC(=O)CC(=O)O[C@H]3[C@@H]4C(=C)C(=O)O[C@@H]4C[C@@H](C)[C@@H]4C=CC(=O)[C@]43C)[C@H]12	-9	88*	32*	nt	3	2	43*	35	99*	NOD2-RIPK2 conf=87*;BLA counter-2=44*
O=C(C(=O)N1CCOCC1)c1cn(Cc2ccccc2F)c2ccccc12	-4	-10	13	nt	-15	-3	nt	nt	nt
COC(=O)C1=C(c2ccc(OC(F)(F)F)cc2)C[C@@H]2CC[C@H]1N2C(=O)NCCOc1ccccc1Cl	-1	6	6	nt	5	6	nt	nt	nt
C[C@@H]([C@@H](O)c1ccccc1)N(C)C(=O)Cc1ccccc1	0	-4	0	nt	11	2	nt	nt	nt
CN1C[C@H](CO)C[C@@H]2c3cccc4[nH]cc(c34)C[C@H]21	23*	-4	-9	nt	-13	0	nt	nt	nt	OPRM1 ag=0;m5-HT2A ag conf=113*
C=C1C(=O)OC2CC(C)C3C=CC(=O)C3(C)C(O)C12 (stereo not given)	1	20	8	nt	3	nt	nt	nt	nt
CCCCOC(=O)c1ccccc1C(=O)OCCCC	2	-3	25*	nt	-3	-2	5	2	2
COc1cc(/C=C/c2nc3ccccc3c(=O)n2-c2ccc(O)cc2)ccc1O	3	10	14	nt	14	3	nt	nt	nt
COc1ccc(-n2c(/C=C/c3ccc(O)c(O)c3)nc3ccccc3c2=O)cc1	1	19	24*	nt	7	-2	5	6	8
CC(C)OP(=O)(OC(C)C)C(NCc1ccccc1)c1ccccc1 (stereo not given)	-1	6	-2	7	15	-1	nt	nt	nt
COc1ccccc1-n1c(-c2cccs2)nc2ccccc2c1=O	0	5	-23	-1	-2	0	nt	nt	nt
SMILES	m5-HT2A agonist	NOD2-RIPK2 inh	TLR9-MyD88 inh	TLR4 MyD88 comp	Rtt109 Vps75	LANA-H2B inh	TLR9-MyD88 cf	BLA counter-1	TLR9 CHO tox	others
O=P(O)(O)Cc1c(Cl)cccc1Cl	0	-8	2	11	1	-1	nt	nt	nt
O=c1c2ccccc2[se]n1-c1ccccc1	-8	10	27*	5	?	-15	19	-1	26*
C=C1C(=O)O[C@@H]2C[C@@H](C)[C@@H]3C4OC4C(=O)[C@@]3(C)[C@@H](O)[C@H]12 (stereo not given in full)	-10	55*	24*	nt	7	-2	26*	33	100*	NOD2-RIPK2 conf=52*;BLA counter-2=23*
COc1ccc(C2(c3cccc(O)c3OC)CCN(C(C)=O)CC2)cc1O	1	4	-15	nt	4	1	nt	nt	nt
CCC1CN2CCc3cc(OC)c(OC)cc3C2CC1CC1NCCc2c1[nH]c1ccc(O)cc21 (stereo not given)	8	29*	-6	nt	-4	nt	nt	nt	nt	NOD2-RIPK2 conf=27*;BLA counter-2=0
C=C1C[C@@H]2[C@H](CC[C@]3(C)C(=O)CC[C@@H]23)[C@@]2(C)C=CC(=O)C=C12	nt	nt	nt	nt	nt	4	nt	nt	nt
